# Experimental data taken from PubChem BioAssay (NCATS).
# “And” between values parts separate entries of the source, which are not always exact repeats. Equal values may be shown once. Inconclusive results are not listed. Where a call stands in place of a potency, no number is given. The source holds several records for some structures; these can differ, active in one and inactive in another. The source made the active and inactive calls. Unless noted, the call rests on the fitted dose curve.
# Legend:
# [1] = Primary qHTS for Huh7 cytotoxicity: counterscreen for inhibitors of MERS-S pseudotyped particle cell entry (AID 1479147); conditions: outcome: dose series up to 57.1 µM unless noted
# [2] = Primary qHTS for inhibitors of MERS-S pseudo-typed particle cell entry (AID 1479149); conditions: outcome: dose series up to 57.1 µM unless noted; further: nearly all actives have a fitted effect of over 60% in size; further: potency means the concentration at half of the fitted maximal effect
# [3] = Primary qHTS to identify inhibitors of SARS-CoV-2 cell entry (AID 1645846); conditions: SARS-CoV-2 pseudovirus cell entry assay, luminescence; activity change, negative = inhibition: at 57.1 µM (top of the series) unless noted; further: nearly all actives have a fitted effect of over 45% in size; further: potency means the concentration at half of the fitted maximal effect
# In short: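 Using luciferase-reporting pseudoviruses carrying Wuhan-Hu-1 spike, the screen tracks entry into stably ACE2-expressing cells over 48 hr. Activity is expressed relative to spike particles versus particles lacking any fusion protein.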
# [4] = Cell Viability - LYMP2-007 (AID 979; active means well fitted curve in the direction sought with a large enough effect; an effect the other way counts as inactive or inconclusive;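 further: potency means the concentration at half of the fitted maximal effect; cells exposed to compound for 24 h before reading; nearly all actives have a fitted effect of over 60% in size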)
# In short: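 Cells are seeded at 2500 per well and rested 5 hr. Compounds are then added over a concentration series for 24 hr at 37 C. CellTiter-Glo is added for 30 min at room temperature before luminescence reading.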
# [5] = target: Estrogen receptor (Homo sapiens) (UniProt P03372); assay: qHTS assay for small molecule antagonists of estrogen receptor alpha signaling (AID 588513; active means well fitted curve in the direction sought with a large enough effect in the signal ratio, with a control signal flat, not every such curve was filed as active; the % refers to the signal ratio)
# In short: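 Antagonist-mode qHTS in ER-alpha-UAS-bla HEK 293 cells: compound titration, 0.5nM estradiol for 18 h, CCF4 fluorescence, Hill-derived IC50.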
# [6] = target: Glucocorticoid receptor (Homo sapiens) (UniProt P04150); assay: qHTS assay for small molecule agonists of glucocorticoid receptor signaling (AID 588532; active means well fitted curve in the direction sought with a large enough effect in the signal ratio, with a control signal flat; the % refers to the signal ratio); conditions: HeLa MMTV-bla, beta-lactamase ratio, agonist, 18 h; stronger effect = higher value; percent of dexamethasone control, DMSO zero
# In short: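 Cells were plated and rested 3-5 h at 37 C, compounds were added in titration and incubated 18 h, then CCF4 substrate was loaded for 2 h at RT before reading blue/green fluorescence. EC50 came from Hill-equation fitting.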
# [7] = target: Peroxisome proliferator-activated receptor delta (Homo sapiens) (UniProt Q03181); assay: qHTS assay for small molecule agonists of peroxisome proliferator-activated receptor delta signaling (AID 588534)
# In short: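 Agonist-mode qHTS; reporter cells, 5 hrs 37 C pre-incubation; compound titration, 18 hrs 37 C; CCF4 dye, 2 hrs RT; fluorescence read. EC50/efficacy via Hill fit.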
# [8] = target: Peroxisome proliferator-activated receptor gamma (Homo sapiens) (UniProt P37231); assay: qHTS assay for small molecule antagonists of peroxisome proliferator-activated receptor gamma signaling (AID 588537; active means well fitted inhibition curve with a large enough effect in the signal ratio, with a control signal flat, not every such curve was filed as active; the % refers to the signal ratio;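 further: reporter cells co-stimulated with 50 nM rosiglitazone agonist during compound treatment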)
# In short: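 Fluorescence at 460 and 530 nm (405 nm excitation) reported beta-lactamase cleavage of CCF4 after 2 h room-temperature loading. HEK293 reporter cells in 1% charcoal/dextran-treated FBS had received compound and rosiglitazone for 16 h.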
# [9] = target: Thyroid hormone receptor beta (Homo sapiens) (UniProt P10828); assay: qHTS assay for small molecule antagonists of thyroid hormone receptor beta signaling (AID 588547; active means well fitted inhibition curve with a large enough effect in the signal ratio, with a control signal flat, not every such curve was filed as active; the % refers to the signal ratio;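 further: cells stimulated with 0.4 nM T3 agonist during compound exposure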); conditions: TR-UAS-bla HEK293, beta-lactamase ratio, antagonist mode, 18 h
# In short: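 TR-UAS-bla GripTite HEK293 cells in 2% charcoal/dextran FBS medium; compounds 0.59 nM to 92 uM with T3 at 0.4nM final, 18 h at 37 C. Beta-lactamase read by CCF4 fluorescence (460/530 nm); Hill fits gave IC50 and efficacy.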
# [10] = qHTS assay for small molecule agonists of the antioxidant response element (ARE) signaling pathway (AID 651741; active means well fitted activation curve with a large enough effect in the signal ratio; the % refers to the signal ratio; further: potency means the concentration at half of the fitted maximal effect)
# In short: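 Stably integrated ARE-beta-lactamase reporter HepG2 cells; 16 h compound incubation, 37 C; LiveBLAzer FRET substrate 2 h at room temperature; fluorescence intensity.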
# [11] = qHTS assay for small molecule agonists of the antioxidant response element (ARE) signaling pathway measured by Nrf2-dependant transcriptional activity (AID 720636; active means well fitted curve in the direction sought with a large enough effect in the repeat runs; an effect the other way counts as inactive or inconclusive;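 further: HepG2 cells with an ARE-driven luciferase reporter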)
# In short: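 Cells: ARE-luc HepG2 with Nrf2-responsive luciferase. Medium contained 1% dialyzed FBS. Compound exposure lasted 16 hr at 37 C and 5% CO2, followed by ONE-Glo luciferase detection.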
# [12] = Primary qHTS for Vero E6 cytotoxicity: counterscreen for inhibitors of SARS-S pseudo-typed particle cell entry (AID 1479150); conditions: outcome: dose series up to 57.1 µM unless noted; further: potency means the concentration at half of the fitted maximal effect
# [13] = Cytotoxicity counterscreen for inhibitors of SARS-CoV-2 cell entry (AID 1645845); conditions: outcome: dose series up to 57.1 µM unless noted; further: nearly all actives have a fitted effect of over 50% in size
# In short: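 Counterscreen run in the same HEK293-ACE2 line as the pseudotyped-particle entry assay, without particles. Viability after 48 h at 37 C was read as ATP luminescence, scaled between cell-containing and cell-free wells.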
# [14] = KB-8-5-11 P-gp reporter qHTS against the NCATS DSHEA and TCM libraries (AID 1919977; active means well fitted curve in the direction sought with a large enough effect; an effect the other way counts as inactive or inconclusive)
# In short: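 Viability of drug-resistant KB-8-5-11 cells is measured by CellTiter-Glo luminescence following roughly 72 h treatment at 37C. Substances were titrated, with bortezomib as intraplate control.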
# [15] = target: Glutathione peroxidase 1 (Homo sapiens) (UniProt P07203); assay: Primary qHTS Assay for Inhibitors of Recombinant Selenoprotein Glutathione Peroxidase 1 (GPX1) (AID 1845191; active means well fitted curve in the direction sought with a large enough effect; an effect the other way counts as inactive or inconclusive; further: nearly all actives have a fitted effect of over 65% in size)
# In short: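 GR-coupled readout: NADPH consumption tracked by fluorescence, ex 340/em 450 nm, at t=0 and after 15 min at RT. Final mix 10 nM GPX1, 1 mM GSH, 0.5 mM CHP, 0.5 mM NADPH, 100 nM GR, 0.01% BSA, following 30 min enzyme–compound preincubation.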
# [16] = target: Phospholipid hydroperoxide glutathione peroxidase GPX4 (Homo sapiens) (UniProt P36969); assay: Primary qHTS Assay for Inhibitors of Recombinant Selenoprotein Glutathione Peroxidase 4 (GPX4) (AID 1845192; active means well fitted curve in the direction sought with a large enough effect; an effect the other way counts as inactive or inconclusive; further: nearly all actives have a fitted effect of over 65% in size)
# In short: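 Steps: GPX4 plus compound, 30 min RT; add GR/GSH/NADPH master mix; start with cumene hydroperoxide; read 340/450 nm fluorescence at 0 and 15 min. Finals were 200 nM GPX4, 1 mM GSH, 0.5 mM CHP, 0.5 mM NADPH, 100 nM GR.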
# [17] = Confirmatory qHTS for VERO E6 Cytotoxicity Assay: Counterscreen for SARS-CoV-2 CPE Assay (AID 1508605); further: nearly all actives have a fitted effect of over 60% in size
# [18] = Confirmatory qHTS for activators (rescue) of SARS-CoV-2 Cytopathic Effect (CPE) (AID 1508606); further: potency means the concentration at half of the fitted maximal effect; nearly all actives have a fitted effect of over 70% in size
# [19] = qHTS Assay for Identifying Gametocytocidal Compounds (AID 743244; active means well fitted curve in the direction sought with a large enough effect; an effect the other way counts as inactive or inconclusive; further: potency means the concentration at half of the fitted maximal effect); conditions: P. falciparum 3D7 stage III-V gametocytes, alamarBlue, 72 h
# In short: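 In this qHTS viability screen, late-stage 3D7 gametocytes are incubated with compound for 72 h, then with alamarBlue for 24 h; reduced resorufin fluorescence marks killing.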
# [20] = S16 Schwann cell PMP22 intronic element beta-lactamase assay (AID 624044); conditions: S16 rat Schwann cells, PMP22 element beta-lactamase FRET, 24 h; ratio activity, negative = inhibition: at 38.3 µM (top of the series) unless noted; further: potency means the concentration at half of the fitted maximal effect; nearly all actives have a fitted effect of over 15% in size
# In short: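 Beta-lactamase reporter under a PMP22 intronic regulatory element in stable S16 rat Schwann cells; 24 h compound exposure. 460 nm blue signal normalized between DMSO (0%) and potassium clavulanate, with 535 nm FRET tracking viability; curves classed by r2 and response.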
# [21] = Confirmatory qHTS to identify inhibitors of SARS-CoV-2 cell entry (AID 1645844); further: potency means the concentration at half of the fitted maximal effect; nearly all actives have a fitted effect of over 45% in size
# In short: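 HEK293-ACE2, overnight seeding; cpd 1 h, 37C/5% CO2; + SARS-CoV-2-S MLV PP (Wuhan-Hu-1, ΔC19); 48 h; Bright-Glo luminescence. Data normalised to S PP and bald PP wells.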
# Chain of Glutathione peroxidase 1 (Homo sapiens) (P07203 whole entry, looked up): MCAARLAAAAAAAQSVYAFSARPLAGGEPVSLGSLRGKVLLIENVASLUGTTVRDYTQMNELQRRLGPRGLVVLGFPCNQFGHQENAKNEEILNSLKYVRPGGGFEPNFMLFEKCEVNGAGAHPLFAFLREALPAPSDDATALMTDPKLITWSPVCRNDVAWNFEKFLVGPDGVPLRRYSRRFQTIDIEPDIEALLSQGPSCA
# Chain of Peroxisome proliferator-activated receptor delta (Homo sapiens) (Q03181 whole entry, looked up): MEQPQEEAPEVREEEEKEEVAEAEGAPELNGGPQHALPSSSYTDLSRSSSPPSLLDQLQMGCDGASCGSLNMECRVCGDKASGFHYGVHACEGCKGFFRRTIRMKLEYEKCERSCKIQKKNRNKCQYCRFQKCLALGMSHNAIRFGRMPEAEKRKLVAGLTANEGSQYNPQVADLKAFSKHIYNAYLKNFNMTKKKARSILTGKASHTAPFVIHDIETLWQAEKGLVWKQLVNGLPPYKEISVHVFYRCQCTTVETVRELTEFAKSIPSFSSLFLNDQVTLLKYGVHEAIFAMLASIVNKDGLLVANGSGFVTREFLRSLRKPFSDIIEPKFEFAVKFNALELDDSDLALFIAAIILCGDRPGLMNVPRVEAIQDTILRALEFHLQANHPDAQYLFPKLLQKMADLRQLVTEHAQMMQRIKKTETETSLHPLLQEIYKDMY
# Chain of Phospholipid hydroperoxide glutathione peroxidase GPX4 (Homo sapiens) (P36969 whole entry, looked up): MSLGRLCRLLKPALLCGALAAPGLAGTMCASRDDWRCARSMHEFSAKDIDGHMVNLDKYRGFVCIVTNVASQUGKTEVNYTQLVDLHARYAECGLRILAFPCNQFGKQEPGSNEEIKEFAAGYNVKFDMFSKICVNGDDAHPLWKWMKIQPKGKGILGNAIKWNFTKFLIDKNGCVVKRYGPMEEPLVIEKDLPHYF
# Chain of Estrogen receptor (Homo sapiens) (P03372 whole entry, looked up): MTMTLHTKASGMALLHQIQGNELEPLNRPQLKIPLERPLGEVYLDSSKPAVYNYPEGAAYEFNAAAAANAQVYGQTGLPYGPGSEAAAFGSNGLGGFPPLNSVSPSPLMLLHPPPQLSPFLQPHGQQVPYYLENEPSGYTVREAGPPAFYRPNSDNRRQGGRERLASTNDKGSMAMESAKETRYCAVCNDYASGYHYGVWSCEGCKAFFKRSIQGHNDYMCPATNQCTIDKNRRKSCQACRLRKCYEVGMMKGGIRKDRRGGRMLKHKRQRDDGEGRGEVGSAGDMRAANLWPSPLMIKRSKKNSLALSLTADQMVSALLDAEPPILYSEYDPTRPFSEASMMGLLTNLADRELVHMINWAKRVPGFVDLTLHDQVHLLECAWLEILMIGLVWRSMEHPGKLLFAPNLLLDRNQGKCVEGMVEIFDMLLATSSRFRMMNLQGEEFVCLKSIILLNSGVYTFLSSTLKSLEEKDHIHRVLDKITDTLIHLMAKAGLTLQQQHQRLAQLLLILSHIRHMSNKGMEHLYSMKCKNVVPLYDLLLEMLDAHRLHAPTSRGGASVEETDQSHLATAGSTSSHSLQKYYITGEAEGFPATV
# Chain of Thyroid hormone receptor beta (Homo sapiens) (P10828 whole entry, looked up): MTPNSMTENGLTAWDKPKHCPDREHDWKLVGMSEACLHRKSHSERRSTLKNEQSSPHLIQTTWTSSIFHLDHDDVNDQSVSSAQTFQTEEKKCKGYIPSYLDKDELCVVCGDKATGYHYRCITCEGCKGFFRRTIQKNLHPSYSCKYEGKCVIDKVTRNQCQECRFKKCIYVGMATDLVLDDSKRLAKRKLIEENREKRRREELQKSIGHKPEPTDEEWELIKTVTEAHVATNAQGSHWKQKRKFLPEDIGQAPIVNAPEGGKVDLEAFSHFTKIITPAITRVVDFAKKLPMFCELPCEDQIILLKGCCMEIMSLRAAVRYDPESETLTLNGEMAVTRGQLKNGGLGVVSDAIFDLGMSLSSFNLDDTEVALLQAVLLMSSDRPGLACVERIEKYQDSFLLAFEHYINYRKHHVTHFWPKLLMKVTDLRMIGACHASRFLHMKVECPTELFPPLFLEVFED
# Chain of Peroxisome proliferator-activated receptor gamma (Homo sapiens) (P37231 whole entry, looked up): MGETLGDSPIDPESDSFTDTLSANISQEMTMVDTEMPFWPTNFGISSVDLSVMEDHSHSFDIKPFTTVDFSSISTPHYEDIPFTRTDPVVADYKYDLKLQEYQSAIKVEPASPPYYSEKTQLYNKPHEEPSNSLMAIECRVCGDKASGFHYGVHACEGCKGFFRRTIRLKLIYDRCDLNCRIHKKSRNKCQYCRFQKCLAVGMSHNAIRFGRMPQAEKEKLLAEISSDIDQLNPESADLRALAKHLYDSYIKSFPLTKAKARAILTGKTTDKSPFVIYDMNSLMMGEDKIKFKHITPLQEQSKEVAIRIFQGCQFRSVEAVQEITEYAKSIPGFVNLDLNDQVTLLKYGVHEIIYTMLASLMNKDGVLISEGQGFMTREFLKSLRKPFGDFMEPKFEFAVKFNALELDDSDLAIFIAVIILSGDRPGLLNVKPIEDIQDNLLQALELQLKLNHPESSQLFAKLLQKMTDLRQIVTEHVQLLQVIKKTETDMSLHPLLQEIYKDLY
# Chain of Glucocorticoid receptor (Homo sapiens) (P04150 whole entry, looked up): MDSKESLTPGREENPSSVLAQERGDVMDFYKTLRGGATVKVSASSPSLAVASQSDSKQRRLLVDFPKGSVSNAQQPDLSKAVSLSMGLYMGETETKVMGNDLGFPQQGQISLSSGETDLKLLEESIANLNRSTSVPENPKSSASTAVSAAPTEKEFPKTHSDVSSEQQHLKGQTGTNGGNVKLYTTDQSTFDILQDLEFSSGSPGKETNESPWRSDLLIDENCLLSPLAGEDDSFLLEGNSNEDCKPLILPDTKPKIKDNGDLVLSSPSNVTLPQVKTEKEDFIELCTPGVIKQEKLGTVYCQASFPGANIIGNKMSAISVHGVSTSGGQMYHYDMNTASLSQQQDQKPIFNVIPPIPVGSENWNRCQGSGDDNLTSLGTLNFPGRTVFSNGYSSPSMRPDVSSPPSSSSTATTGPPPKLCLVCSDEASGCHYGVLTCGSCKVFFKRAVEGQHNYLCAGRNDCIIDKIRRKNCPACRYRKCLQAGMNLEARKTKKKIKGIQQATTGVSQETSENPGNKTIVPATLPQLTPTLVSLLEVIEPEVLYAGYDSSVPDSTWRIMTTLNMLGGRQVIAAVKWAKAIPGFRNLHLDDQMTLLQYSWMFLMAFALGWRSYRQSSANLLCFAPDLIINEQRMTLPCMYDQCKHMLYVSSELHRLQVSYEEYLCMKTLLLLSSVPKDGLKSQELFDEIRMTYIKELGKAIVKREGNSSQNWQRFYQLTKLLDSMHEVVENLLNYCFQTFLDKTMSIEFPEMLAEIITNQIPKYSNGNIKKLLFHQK
structure (smiles),measurement,setting,value
C[C@H]1CC[C@@H]2[C@@H](C)[C@H]3[C@H](C[C@H]4[C@@H]5CC=C6C[C@@H](O[C@@H]7O[C@H](CO)[C@H](O)[C@H](O[C@@H]8O[C@H](CO)[C@@H](O)[C@H](O)[C@H]8O)[C@H]7O[C@@H]7O[C@@H](C)[C@H](O)[C@@H](O)[C@H]7O)CC[C@]6(C)[C@H]5CC[C@]34C)N2C1,Potency,[1],inactive
same,Potency,[2],inactive
same,Potency,[3],20 µM (active)
O=C(O)CC(O)(CC(=O)O)C(=O)O,Potency,[4],50.1 µM (active)
same,Potency,[5],inactive
same,activation,[6],1.56% (inactive)
same,outcome,[7],inactive
same,Potency,[8],inactive
same,activity change % (negative = inhibition),[9],-10.8% (inactive) and 10.6% (inactive)
same,Potency,[10],inactive and 54.5 µM (active)
same,outcome,[11],inactive
same,Potency,[1],inactive
same,Potency,[2],inactive
same,Potency,[12],inactive
same,Potency,[13],inactive
same,"activity change, negative = inhibition",[3],-17.5%
same,Potency,[14],inactive
CC1=C(C(=O)O)N2C(=O)[C@@H](NC(=O)[C@H](N)C3=CCC=CC3)[C@@H]2SC1,Potency,[1],inactive
same,Potency,[2],inactive
same,Potency,[12],inactive
same,"activity change, negative = inhibition",[3],-32.9%
N=C(N)c1ccc(OCCCOc2ccc(C(=N)N)cc2Br)c(Br)c1,Potency,[1],inactive
same,Potency,[12],inactive
O=S(=O)(O)c1ccc2c(N=Nc3ccc(S(=O)(=O)O)c4ccccc34)c(O)c(S(=O)(=O)O)cc2c1,Potency,[1],inactive
same,Potency,[2],inactive
same,Potency,[13],inactive
same,"activity change, negative = inhibition",[3],-21.2%
CN1CCC2=C(C1)C(c1ccccc1)c1ccccc12 (centres undefined),Potency,[1],inactive
same,Potency,[2],inactive
same,Potency,[12],inactive
same,Potency,[13],inactive
same,Potency,[15],inactive
same,Potency,[16],inactive
CCN(CC)CCS(=O)(=O)[C@@H]1CCN2C(=O)c3coc(n3)CC(=O)C[C@H](O)/C=C(C)/C=C/CNC(=O)/C=C/[C@@H](C)[C@@H](C(C)C)OC(=O)[C@@H]12,Potency,[1],inactive
same,Potency,[2],inactive
same,Potency,[12],inactive
same,"activity change, negative = inhibition",[3],-29%
Cc1nn(C)c2c1C(c1ccccc1F)=NCC(=O)N2C,Potency,[1],inactive
same,Potency,[2],22.4 µM (active)
same,Potency,[12],inactive
same,Potency,[13],inactive
same,Potency,[15],inactive
same,Potency,[16],inactive
CN1CC[C@H](CN2c3ccccc3Sc3ccccc32)C1,Potency,[1],inactive
same,Potency,[12],inactive
same,Potency,[17],inactive
same,Potency,[18],11.2 µM (active)
same,Potency,[13],inactive
same,Potency,[3],12.6 µM (active)
CCCCC/C=C/C/C=C/CCCCCCCC(=O)O,Potency,[1],inactive
same,Potency,[2],inactive
same,Potency,[12],inactive
same,Potency,[13],inactive
same,"activity change, negative = inhibition",[3],-0.957%
same,Potency,[14],inactive
CCCC(CCC)C(=O)OC1C[C@H]2CC[C@@H](C1)[N+]2(C)C (some centres undefined),Potency,[19],10 µM (active)
same,Potency,[1],inactive
same,Potency,[2],inactive
same,Potency,[12],inactive
same,Potency,[13],inactive
CN(C)C1C(=O)C(C(N)=O)=C(O)C2(O)C(=O)C3=C(O)c4c(O)ccc(Cl)c4C(C)(O)C3CC12 (centres undefined),Potency,[1],inactive
same,Potency,[2],inactive
same,Potency,[12],inactive
same,Potency,[13],inactive
same,Potency,[15],inactive
CCCCCCCC/C=C/CCCCCCCC(=O)O,Potency,[1],inactive
same,Potency,[2],inactive
same,Potency,[12],inactive
same,Potency,[13],inactive
same,Potency,[14],inactive
Cc1cc(C2=NOC(c3cc(Cl)cc(Cl)c3)(C(F)(F)F)C2)ccc1C(=O)NCC(=O)NCC(F)(F)F (centres undefined),Potency,[1],inactive
same,Potency,[2],inactive
same,Potency,[12],inactive
same,Potency,[13],inactive
same,Potency,[15],inactive
CC(C)n1c(/C=C/[C@H](O)C[C@H](O)CC(=O)O)c(-c2ccc(F)cc2)c2ccccc21,Potency,[20],14.1 µM (active)
same,Potency,[1],inactive
same,Potency,[2],inactive
same,Potency,[12],8.91 µM (active)
same,Potency,[13],inactive
same,Potency,[3],inactive
CCOC(=O)c1c[nH]c2cc(OCC(C)C)c(OCC(C)C)cc2c1=O,Potency,[1],inactive
same,Potency,[2],inactive
same,Potency,[13],inactive
same,"activity change, negative = inhibition",[3],-18.7%
C=C1/C(=C/C=C2\CCC[C@]3(C)[C@@H]([C@H](C)CC[C@@H](O)C(C)C)CC[C@@H]23)C[C@@H](O)C[C@@H]1O,Potency,[1],inactive
same,Potency,[12],inactive
Cc1cc(C#N)cc(C)c1Oc1nc(Nc2ccc(C#N)cc2)nc(N)c1Br,Potency,[1],inactive
same,Potency,[12],inactive
CC(CN1c2ccccc2Sc2ccc(S(=O)(=O)N(C)C)cc21)N(C)C (centres undefined),Potency,[1],inactive
same,Potency,[12],inactive
same,Potency,[17],inactive
same,Potency,[21],39.3 µM (active)
CN1CCc2c(c3ccccc3n2Cc2ccccc2)C1,Potency,[1],inactive
same,Potency,[12],inactive
CCN1C[C@@]2(COC)C3[C@@H](OC)C4[C@@H]1[C@@]3(C1C[C@]3(O)[C@H](OC(=O)c5ccccc5)C1[C@]4(OC(C)=O)[C@@H](O)[C@@H]3OC)[C@@H](OC)C[C@H]2O (some centres undefined),Potency,[1],inactive
same,Potency,[2],inactive
same,Potency,[12],inactive
same,Potency,[15],inactive
